The results in this text go back to ChEMBL document CHEMBL3988442, “University of Dundee, Small-Polar-MMV Screening Library” (2021).

This experiment in a line: In vitro enzyme assay to detect hydrolysis of chlorophenol red-beta-D-[…] directly proportional to the number of Toxoplasma stably expressing beta-galactosidase. It is filed as functional, organism-based, Toxoplasma gondii. More on the design: scale not given: in the data most compounds retested in dose-response had high values.

About 440 (0.52%) of roughly 85,000 compounds showed an effect of 50% or more. The list comes from a sample in which strong results are over-represented; it also holds similar structures and randomly drawn compounds.

As for `CN(C)S(=O)(=O)N1CCCC1c1ccsc1` (stereo not drawn), the “Percent Effect” value (50 µM) is 2.745%.
Still for that read-out and setting: in the case of `O=C(NCCO)Nc1nc2ccccc2s1` it was 9.255%.
The same measure, in the same setting: in the case of `CC(=O)NC(C(=O)N(C)Cc1cccs1)C(C)C` (stereo not drawn) it was 4.166%; in that of `CCOc1ccc(C(=O)N2CCC(N)CC2)cc1`, 56.89%; in that of `CC1C(=O)NCCN1C(=O)c1cc(-c2ccco2)on1` (stereo not drawn), 0.5841%.
Still for that read-out and setting: the result for `Cc1cc(NC(=O)COc2ccc3c(c2)OCO3)no1` reads 15.18%.
In the case of `O=C(Nc1cccc(F)c1)NC1CCN(Cc2ccncc2)CC1`, the “Percent Effect” value (10 µM) is recorded as 6.4%.
The same measure, in the same setting: in the case of `COc1c(C(=O)NCC(C)C)nnn1Cc1ccccc1` it was 74.28%; in that of `O=C(CN1CCCC1c1noc(C2CC2)n1)NCCc1ccsc1` (stereo not drawn), 19.94%.
Take `COCCCOC1CN(C(=O)c2cc(F)ccc2C)C1`: the “Percent Effect” value (50 µM) came out at 0.2477%.
The same measure, in the same setting: the result for `CCS(=O)(=O)N1CCC(NC(=O)c2ccc(Cl)o2)CC1` reads -2.927%.
On the same count and under the same terms, the result for `NCCCNS(=O)(=O)c1ccc(Cl)cc1` reads -0.1272%.
As to `Cc1nc(CC(=O)NCc2csc(N3CCCC3)n2)cs1`, the “Percent Effect” value (10 µM) was -6.671%.
For `CC(=O)c1ccc(OCC(O)Cn2ccnc2)cc1` (stereo not drawn), the “Percent Effect” value (50 µM) amounted to 57.01%.
Same read-out and setting: in the case of `Cc1cc(C(=O)NC(C)c2ccncc2)ncn1` (stereo not drawn) it was 8.375%; in that of `CSC(C)C(=O)Nc1ccc(Cl)c(C(=O)N(C)C)c1` (stereo not drawn), 8.458%.
In the case of `Cc1csc(CN2CCC3(CC2)COC(COc2ccccn2)C3)n1` (stereo not drawn), where the note is “10 µM”, the “Percent Effect” value was -8.461%.
`CCn1nc(CC(C)C)cc1C(=O)N1CCC(N)C1` (stereo not drawn): the “Percent Effect” value (50 µM) was -11.21%.
Regarding `Nc1cc(N2CCC(c3cc(Cc4ccccc4)n[nH]3)CC2)ccn1`, the “Percent Effect” value (10 µM) was found to be 67.3%.
Turning to `c1ccc(Nc2nccs2)nc1`, the “Percent Effect” value (50 µM) was -28.74%.
With `COC(=O)C(C)SCc1noc(C2CC2)n1` (stereo not drawn), the “Percent Effect” value (50 µM) came to 1.688%.
The same measure, in the same setting: in the case of `Cc1ccc(CN2CCC(N)C2=O)cc1` (stereo not drawn) it was 0.3266%; in that of `CCN1CCN(CC(=O)Nc2ccc(OC)cc2)CC1`, 6.454%.
On to `Cn1cc(CN2C[C@@H]3COC[C@@H](C(=O)N4CCCCO4)[C@@H]3C2)cn1.O=C(O)C(F)(F)F.O=C(O)C(F)(F)F`, for which, under “10 µM”, the “Percent Effect” value came out at 0.4992%.
As for `CNc1cc(-c2cccc(OC)c2OC)nc(N)n1`, the “Percent Effect” value (50 µM) was found to be 50.78%.
On to `O=C(O)C(F)(F)F.O=C([C@@H]1CCO[C@@H]2CCN(CC3CCOCC3)C[C@H]21)N1CCCO1`, for which the “Percent Effect” value (10 µM) is -19.56%.
As for `O=C1NCCN1CCNc1cc(C2CC(O)C2)ncn1` (stereo not drawn), the “Percent Effect” value (50 µM) is 17.22%.
Same read-out and setting: in the case of `CN1CCC(CNC(=O)CCc2cccs2)C1` (stereo not drawn) it was -16.97%.
For `CCc1cc(N[C@@H]2C[C@H]3CC[C@@H]2C3)n2nccc2n1`, where the note is “10 µM”, the “Percent Effect” value amounted to 9.168%.
With `Cc1ccc(C(=O)Nc2nc(C)no2)cc1`, under “10 µM”, the “Percent Effect” value is given as 2.71%.
The same measure, in the same setting: in the case of `CNc1ncc2c(n1)CN(CCc1ccc(C)cc1)C2=O` it was -16.2%; in that of `c1cc(-c2nn3c(CN4CCOCC4)nnc3s2)ccn1`, 60.13%.
The same measure, in the same setting: the result for `CCN(CC)S(=O)(=O)c1cc2c3c(c1)c(C)cc(=O)n3CC2` reads -2.001%.
